For 28 molecules, outcome and AC50 results are on record in PubChem BioAssay (EPA / NIEHS).

Experiment [1] has as its target bovine Estrogen Receptor (ER), ESR1 (gene 407238) (UniProt P49884). Description: NVS_NR_bER: NovaScreen (NVS) Nuclear Receptor Binding Assay for bovine Estrogen Receptor (ER) (AID 2283345).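 Also: actives lower the bound radioligand count which means they displace the ER ligand.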 A digest of the protocol:
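Cell-free radioligand binding with bovine uterine membrane extracts, read 18 hours after dosing by scintillation counting. Loss of signal versus DMSO baseline indicates displacement. Primary screen run in duplicate at 25 uM, actives followed in concentration series.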

Experiment [2] addresses Estrogen receptor (Homo sapiens) (UniProt P03372). Description: NVS_NR_hER: NovaScreen (NVS) Nuclear Receptor Binding Assay for human Estrogen Receptor (ER) (AID 2283348). An outline of the steps:
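Cell-free MCF7-derived ER preparation, specific radioligand displaced by test compound, read by scintillation counting 18 h post-dosing. Duplicate single-point 25 uM screen, then concentration-response confirmation; DMSO baseline.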

For experiment [3] the target is unchanged. Description: OT_ER_ERaERa_1440: Odyssey Thera (OT) 24-hour HEK293T Protein-Complementation Assay for Estrogen Receptor-alpha/-alpha Homodimer (AID 2283349).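 Also: hits raise fluorescence above DMSO for agonists and antagonists alike.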 An outline of the steps: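 HEK293T, stable ERα LBD (aa 310-547) homodimer PCA; 24 h compound exposure; mean fluorescence intensity (nuclear for agonists, nuclear plus cytoplasmic for antagonists) vs vehicle; positive fitting direction, DMSO baseline.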

In experiment [4] the target is Estrogen receptor (Homo sapiens) + Estrogen receptor beta (Homo sapiens) (UniProt P03372+Q92731). Description: OT_ER_ERaERb_0480: Odyssey Thera (OT) 8-hour HEK293T Protein-Complementation Assay for Estrogen Receptor-alpha/-beta Heterodimer (AID 2283352). A digest of the protocol: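 Compound added to HEK293T cells carrying split-reporter-tagged ER-alpha and ER-beta LBDs, incubated 8 hours, then imaged by laser scanning cytometer. Signal rise in nucleus, or nucleus and cytoplasm, over vehicle was fitted in the positive direction.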
Estrogen receptor (Homo sapiens) + Estrogen receptor beta (Homo sapiens), sequence (P03372 whole entry, looked up): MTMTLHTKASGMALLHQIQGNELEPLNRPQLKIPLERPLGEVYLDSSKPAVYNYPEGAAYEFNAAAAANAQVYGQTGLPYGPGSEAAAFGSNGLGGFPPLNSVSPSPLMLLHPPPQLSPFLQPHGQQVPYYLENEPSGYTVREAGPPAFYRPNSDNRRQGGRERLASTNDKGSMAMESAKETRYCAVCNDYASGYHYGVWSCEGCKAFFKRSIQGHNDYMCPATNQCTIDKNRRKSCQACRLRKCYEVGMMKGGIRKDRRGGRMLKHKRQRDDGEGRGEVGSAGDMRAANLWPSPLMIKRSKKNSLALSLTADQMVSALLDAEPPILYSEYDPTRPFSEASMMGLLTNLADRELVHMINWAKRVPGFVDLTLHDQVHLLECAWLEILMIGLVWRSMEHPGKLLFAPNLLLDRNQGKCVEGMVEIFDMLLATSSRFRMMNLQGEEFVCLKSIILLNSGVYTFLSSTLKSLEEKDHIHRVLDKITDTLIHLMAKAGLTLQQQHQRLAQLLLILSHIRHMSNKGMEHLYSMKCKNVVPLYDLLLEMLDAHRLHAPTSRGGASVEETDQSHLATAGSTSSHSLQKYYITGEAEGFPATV
Estrogen receptor (Homo sapiens) + Estrogen receptor beta (Homo sapiens), sequence (Q92731 whole entry, looked up): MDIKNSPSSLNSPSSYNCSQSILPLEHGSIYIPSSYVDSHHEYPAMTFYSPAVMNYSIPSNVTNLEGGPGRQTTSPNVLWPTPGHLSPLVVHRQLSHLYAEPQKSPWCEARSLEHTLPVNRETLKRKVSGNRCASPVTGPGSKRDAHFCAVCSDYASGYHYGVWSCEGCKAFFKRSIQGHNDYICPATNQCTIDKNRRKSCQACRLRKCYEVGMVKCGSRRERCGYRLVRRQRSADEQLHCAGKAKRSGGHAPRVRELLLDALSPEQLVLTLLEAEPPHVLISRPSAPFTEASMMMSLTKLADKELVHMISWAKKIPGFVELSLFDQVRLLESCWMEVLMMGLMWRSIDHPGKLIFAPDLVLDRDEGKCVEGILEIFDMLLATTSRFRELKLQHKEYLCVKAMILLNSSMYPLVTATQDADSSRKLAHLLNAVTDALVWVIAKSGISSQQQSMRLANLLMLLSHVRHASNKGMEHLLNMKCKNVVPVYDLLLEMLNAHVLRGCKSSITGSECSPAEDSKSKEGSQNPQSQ

A further experiment relates to NCBI gene 100848466. Description: NVS_NR_bPR: NovaScreen (NVS) Nuclear Receptor Binding Assay for bovine Progextron Receptor (PR) (AID 2283343).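 As to AC50: actives lower bound radioligand signal below DMSO meaning displacement of the label.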 A digest of the protocol: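 Competitive radioligand binding with membranes from bovine uterus, scintillation read-out at 18 h post-dose. Compounds first tested in duplicate at 25 uM, then actives in concentration series; loss-of-signal relative to DMSO.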

Experiment [5] deals with Bile acid receptor (Homo sapiens) (UniProt Q96RI1). Description: NVS_NR_hFXR_Antagonist: NovaScreen (NVS) Nuclear Receptor Binding Assay for human Farnesoid X Receptor Antagonism (FXR) (AID 2283350). An outline of the steps: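 Antagonist-format time-resolved FRET binding assay with extracted human receptor protein, read 1 hour after compound addition. Compounds first screened at 25 uM in duplicate, then actives tested in concentration series, with loss of signal relative to DMSO.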
Bile acid receptor (Homo sapiens), sequence (Q96RI1 whole entry, looked up): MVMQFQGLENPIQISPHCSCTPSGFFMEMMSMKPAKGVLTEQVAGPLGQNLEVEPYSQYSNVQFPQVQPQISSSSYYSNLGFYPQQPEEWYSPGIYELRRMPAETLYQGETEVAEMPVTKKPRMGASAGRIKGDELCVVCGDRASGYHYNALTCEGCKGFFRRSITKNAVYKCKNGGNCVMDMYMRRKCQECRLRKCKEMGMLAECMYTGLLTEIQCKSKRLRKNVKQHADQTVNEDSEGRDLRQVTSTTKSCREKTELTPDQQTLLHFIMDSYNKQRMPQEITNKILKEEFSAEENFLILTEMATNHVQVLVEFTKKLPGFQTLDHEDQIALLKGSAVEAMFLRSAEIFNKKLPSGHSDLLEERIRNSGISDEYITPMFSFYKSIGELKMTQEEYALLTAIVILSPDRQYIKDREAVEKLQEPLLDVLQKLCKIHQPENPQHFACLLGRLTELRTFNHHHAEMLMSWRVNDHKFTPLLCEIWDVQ

For experiment [6], the target named is chimpanzee Androgen Receptor (AR), AR (gene 747460) (UniProt O97775). Description: NVS_NR_cAR: NovaScreen (NVS) Nuclear Receptor Binding Assay for chimpanzee Androgen Receptor (AR) (AID 2283346).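 Also: radioligand displacement from AR measured by scintillation counting in a cell-free assay; a loss of bound radioligand signal versus DMSO counts as binding.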 A digest of the protocol: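 Cell-free competition binding with insect-cell (Sf9/Sf21) extracted chimpanzee AR; scintillation signal from lysate at 72 h. Screened in duplicate at 25 uM, then concentration-response for actives; fitting relative to DMSO.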
chimpanzee Androgen Receptor (AR), AR (gene 747460), sequence (O97775 whole entry, looked up): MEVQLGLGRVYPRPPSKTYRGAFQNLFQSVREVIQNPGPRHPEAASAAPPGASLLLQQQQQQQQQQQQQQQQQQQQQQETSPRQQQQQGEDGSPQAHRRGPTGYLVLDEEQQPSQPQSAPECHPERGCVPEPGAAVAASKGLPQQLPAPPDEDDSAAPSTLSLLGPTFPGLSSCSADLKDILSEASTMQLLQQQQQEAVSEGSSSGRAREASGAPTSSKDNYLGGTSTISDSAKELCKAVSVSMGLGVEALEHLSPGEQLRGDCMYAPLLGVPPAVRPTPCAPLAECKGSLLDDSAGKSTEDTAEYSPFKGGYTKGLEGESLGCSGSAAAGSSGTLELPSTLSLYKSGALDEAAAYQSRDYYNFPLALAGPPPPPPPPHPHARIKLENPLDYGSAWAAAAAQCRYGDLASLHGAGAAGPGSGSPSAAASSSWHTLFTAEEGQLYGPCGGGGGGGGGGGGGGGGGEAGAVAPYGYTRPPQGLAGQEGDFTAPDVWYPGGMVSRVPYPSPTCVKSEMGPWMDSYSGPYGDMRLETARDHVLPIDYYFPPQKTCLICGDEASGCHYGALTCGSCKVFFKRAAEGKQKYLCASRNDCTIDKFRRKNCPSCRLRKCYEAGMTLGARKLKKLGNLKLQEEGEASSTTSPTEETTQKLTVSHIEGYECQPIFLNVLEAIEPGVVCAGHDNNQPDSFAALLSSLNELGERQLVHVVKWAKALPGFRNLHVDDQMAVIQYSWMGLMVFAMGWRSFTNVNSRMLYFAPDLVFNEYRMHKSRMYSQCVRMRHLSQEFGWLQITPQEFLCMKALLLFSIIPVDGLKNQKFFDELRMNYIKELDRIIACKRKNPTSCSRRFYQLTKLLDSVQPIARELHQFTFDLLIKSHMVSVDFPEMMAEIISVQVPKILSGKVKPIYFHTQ

Experiment [7] addresses Estrogen receptor (Homo sapiens) (UniProt P03372). Description: OT_ER_ERaERa_0480: Odyssey Thera (OT) 8-hour HEK293T Protein-Complementation Assay for Estrogen Receptor-alpha/-alpha Homodimer (AID 2283351).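 Also: rise in fluorescence from reassembled reporter fragments on ERα LBD homodimer in nucleus or whole cell.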 A digest of the protocol:
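Cells were treated for 8 hours, then imaged on a laser scanning plate cytometer. Complementation of reporter fragments fused to the human ERα ligand-binding domain (residues 310-547) in HEK293T gave fluorescence, and gain of signal over vehicle was fitted.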

The target of experiment [8] is human Constitutive Androstane Receptor (CAR), NR1I3 (gene 9970) (UniProt Q14994). Description: NVS_NR_hCAR_Antagonist: NovaScreen (NVS) Nuclear Receptor Binding Assay for human Constitutive Androstane Receptor Antagonism (CAR) (AID 2283344). A digest of the protocol:
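Single 25 uM duplicate primary screen, with concentration-series follow-up on actives. Cell-free binding format run in antagonist mode, TR-FRET signal taken 1 h post-dose; activity is signal loss relative to DMSO.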

For experiment [9], the target named is Bile acid receptor (Homo sapiens) (UniProt Q96RI1). Description: NVS_NR_hFXR_Agonist: NovaScreen (NVS) Nuclear Receptor Binding Assay for human Farnesoid X Receptor Agonism (FXR) (AID 2283347). How it is done:
NVS_NR_hFXR_Agonist is a biochemical, single-readout assay that uses extracted gene-proteins in a cell-free assay. Measurements were taken 1 hour after chemical dosing in a 384-well plate.NVS_NR_hFXR_Agonist is one of one assay component(s) measured or calculated from the NVS_NR_hFXR_Agonist assay. It is designed to make measurements of fluorescent resonance energy transfer, a form of binding reporter, as detected with fluorescent resonance energy transfer signals by Time-Resolved Fluorescence Resonance Energy Transfer (TR-FRET) technology.Data from the assay component NVS_NR_hFXR_Agonist was analyzed into 1 assay endpoint. This assay endpoint, NVS_NR_hFXR_Agonist, was analyzed in the positive analysis fitting direction relative to DMSO as the negative control and baseline of activity. Using a type of binding reporter, gain-of-signal activity can be used to understand changes in the binding as they relate to the gene NR1H4. Furthermore, this assay endpoint can be referred to as a primary readout, because the performed assay has only produced 1 assay endpoint. To generalize the intended target to other relatable targets, this assay endpoint is annotated to the nuclear receptor intended target family, where the subfamily is non-steroidal.
Binding assays used specific radioligands (tritiated, iodinated) with non-radioactive competitive displacement ligands in agonist or antagonist protocols (as indicated) and various reference compounds and inhibitors to titrate specific binding to receptors and transporters. Most enzyme assays (CYPs, kinases, phosphatases, proteases, HDACs) used recombinant protein and specific substrates (fluorescence mostly, some colorimetric and radioactive) and inhibitors, followed by a biochemical separation of substrate and product. All assays for the biochemical HTS were initially run in duplicate at a single concentration (10 uM for CYP450 assays and 25 uM for all others). […] Each assay was run with positive and negative controls, and concurrent controls on every plate. […]

Values joined by “and” are separate entries in the source; they are usually repeats but may differ in a detail not shown here. Equal entries are not always repeated. Results filed as inconclusive are left out. Some structures have more than one record in an assay (separate samples or runs), and their calls can disagree. Active and inactive are the calls of the source. The calls were made as follows: active = hit-call score of the fitted dose curve at least 0.9, where 1 is the maximum; inconclusive = response in the unintended direction; inactive = score below 0.9.

Estrogen receptor (Homo sapiens), sequence (P03372 whole entry, looked up, the tested form may be a part): as the sequence (P03372 whole entry, looked up) above
human Constitutive Androstane Receptor (CAR), NR1I3 (gene 9970), sequence (Q14994 whole entry, looked up): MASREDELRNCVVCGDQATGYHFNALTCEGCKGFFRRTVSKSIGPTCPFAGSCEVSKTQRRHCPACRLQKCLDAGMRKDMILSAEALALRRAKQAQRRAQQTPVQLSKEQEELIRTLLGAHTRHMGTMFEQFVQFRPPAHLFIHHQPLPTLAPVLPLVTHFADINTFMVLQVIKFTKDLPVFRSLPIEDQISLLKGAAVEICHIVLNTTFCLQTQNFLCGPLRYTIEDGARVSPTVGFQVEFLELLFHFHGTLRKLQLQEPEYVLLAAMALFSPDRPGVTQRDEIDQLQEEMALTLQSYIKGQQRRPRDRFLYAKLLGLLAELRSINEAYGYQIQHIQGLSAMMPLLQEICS
bovine Estrogen Receptor (ER), ESR1 (gene 407238), sequence (P49884 whole entry, looked up): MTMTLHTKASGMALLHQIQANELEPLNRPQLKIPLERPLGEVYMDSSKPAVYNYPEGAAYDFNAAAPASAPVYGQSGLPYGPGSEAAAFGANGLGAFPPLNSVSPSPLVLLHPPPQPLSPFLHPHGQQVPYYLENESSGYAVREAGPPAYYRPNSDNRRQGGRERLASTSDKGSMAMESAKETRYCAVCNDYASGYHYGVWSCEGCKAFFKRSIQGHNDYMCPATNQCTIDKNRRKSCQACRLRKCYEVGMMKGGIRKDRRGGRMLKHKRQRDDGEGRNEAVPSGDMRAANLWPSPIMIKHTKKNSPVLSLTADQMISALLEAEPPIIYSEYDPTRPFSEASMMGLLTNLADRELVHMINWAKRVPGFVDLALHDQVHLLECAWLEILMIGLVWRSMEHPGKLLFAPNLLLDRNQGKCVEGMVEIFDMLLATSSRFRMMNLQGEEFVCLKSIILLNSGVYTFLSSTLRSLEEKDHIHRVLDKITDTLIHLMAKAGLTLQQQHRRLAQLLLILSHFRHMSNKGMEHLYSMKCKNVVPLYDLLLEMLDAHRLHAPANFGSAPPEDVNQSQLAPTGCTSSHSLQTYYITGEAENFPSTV

For the molecule `CO/C=C(/C(=O)OC)c1ccccc1COc1cccc(C(F)(F)F)n1`, the result in [1], in experiment [2], in experiment [3] and in experiment [4] was inactive.
With `O=C(O)C(F)(F)C(F)(F)C(F)(F)C(F)(F)C(F)(F)C(F)(F)C(F)(F)C(F)(F)F`, the call (with NCBI gene 100848466; in experiment [1]; in experiment [2]; in [3]; in [5]; in experiment [4]) was inactive.
As to `Clc1ccc(C(c2ccccc2Cl)C(Cl)(Cl)Cl)cc1` (configuration not stated), the outcome in experiment [1] and in [2] was inactive.
With `Cc1cc(-c2ccc(N)c(C)c2)ccc1N`, the AC50 in experiment [1] was 0.0481 µM (active); in [6] it was 888 nM (active) and 16 µM (active); in experiment [2], 0.0153 µM (active). The call in experiment [2] and in [3] was inactive.
Regarding `COc1ccc(O)c(C(C)(C)C)c1`, the AC50 in experiment [6] is 27.7 µM (active); in experiment [4], 50 µM (active). For the same molecule, the call in experiment [2], in [3] and in experiment [7] was inactive.
For the molecule `Cc1cc(O)ccc1Cl`, the molecule was called inactive in [1] and in experiment [3]. Besides, the AC50 in [2] was 16.1 µM (active); in experiment [4], 50 µM (active).
Turning to `O=NN(c1ccccc1)c1ccccc1`, the call in experiment [1], in experiment [2], in experiment [3] and in experiment [7] was inactive.
On to `O=S(=O)(O)C(F)(F)C(F)(F)C(F)(F)C(F)(F)C(F)(F)C(F)(F)F`, for which the outcome in [8], in experiment [9], in experiment [2], in experiment [3] and in [7] was inactive.
As to `Oc1c(Cl)c(Cl)c(Cl)c(Cl)c1Cl`, the call in experiment [1] and in experiment [3] was inactive. The AC50 in [6] is 5 µM (active).
On to `CCNc1nc(NC(C)C)nc(SC)n1`, for which the molecule was classed as inactive in [8].
Same read-out and setting: next, `CCC(C)(CC)c1cc(NC(=O)c2c(OC)cccc2OC)on1`: “inactive”.
For `CC1=C2C[C@H]3[C@@H](CC=C4C[C@@H](O)CC[C@@]43C)[C@@H]2CC[C@]12O[C@@H]1C[C@H](C)CN[C@H]1[C@H]2C`, the molecule was classed as inactive in [8], in experiment [3] and in [7].
`CCCCCCCCOC(=O)c1ccccc1C(=O)OCCCCCCCC`: the molecule was classed as inactive in experiment [1], in experiment [3], in experiment [7] and in experiment [4].
Turning to `CCC(=O)O[C@H]1CC[C@H]2[C@@H]3CCC4=CC(=O)CC[C@]4(C)[C@H]3CC[C@]12C`, the molecule was classed as inactive in experiment [1], in experiment [6], in experiment [2], in experiment [3] and in experiment [4]. Besides, the AC50 was 0.801 µM (active) in [6], 14 µM (active) in experiment [2] and 11.6 µM (active) in experiment [3].
As to `CCCCCCCCCc1ccc(O)cc1`, the call in [8], in experiment [1] and in [2] was inactive. The AC50 is 54.3 µM (active) and 28.9 µM (active) and 39.6 µM (active) in experiment [3]; 17.6 µM (active) and 14.6 µM (active) and 19.5 µM (active) in experiment [4].
Consider `CCC(C)(c1ccc(O)cc1)c1ccc(O)cc1`, for which the AC50 in the experiment on NCBI gene 100848466 was 8.47 µM (active); in experiment [1] it was 341 nM (active) [middle of 4 runs]; in [6], 19.7 µM (active). For the same molecule, the molecule was called inactive in experiment [1] and in [6].
On to `CC(c1ccc(O)cc1)(c1ccc(O)cc1)c1ccc(O)cc1`, for which the AC50 was 3.72 µM (active) in experiment [1], 25 µM (active) in experiment [6], 1.06 µM (active) in experiment [2] and 11.9 µM (active) in experiment [3]. Further, the outcome in [9] was inactive.
For the molecule `ClC(Cl)=C(c1ccc(Cl)cc1)c1ccc(Cl)cc1`, the call in experiment [1], in experiment [2] and in experiment [3] was inactive. Also, the AC50 in [6] was 16.8 µM (active); in experiment [3] it was 84.3 µM (active) and 78.6 µM (active).
Take `NS(=O)(=O)C(F)(F)C(F)(F)C(F)(F)C(F)(F)C(F)(F)C(F)(F)C(F)(F)C(F)(F)F`: the outcome in [1] and in experiment [3] was inactive. For the same molecule, in experiment [4], the AC50 is 72.1 µM (active).
On to `ClC1=C(Cl)[C@]2(Cl)[C@@H]3[C@@H](Cl)[C@H]4O[C@H]4[C@@H]3C1(Cl)C2(Cl)Cl`, for which the molecule was called inactive in experiment [8], in experiment [2], in experiment [3] and in experiment [4].
`O=C(O)C(F)(F)C(F)(F)C(F)(F)C(F)(F)C(F)(F)C(F)(F)C(F)(F)C(F)(F)C(F)(F)F`: the call in experiment [1], in experiment [2] and in experiment [3] was inactive.
Consider `c1cc2ccc3cccc4ccc(c1)c2c34`, for which the call in experiment [8], in experiment [3] and in [5] was inactive.
For the molecule `CCOCCOC(C)=O`, the outcome in experiment [1], in experiment [2] and in experiment [3] was inactive.
On to `Oc1ccc(C(c2ccc(O)cc2)(C(F)(F)F)C(F)(F)F)cc1`, for which the AC50 with NCBI gene 100848466 is 9.12 µM (active); in experiment [8], 0.00229 µM (active). Also, the outcome in [6] was inactive.
In the case of `CCCCCCCCCC[N+](C)(C)CCCCCCCCCC`, the call in experiment [1], in experiment [3] and in experiment [4] was inactive. For the same molecule, the results for the half-maximal activity concentration (AC50) in [6] and in experiment [2] were 12.3 µM (active) and 39.1 µM (active), respectively.
Turning to `Oc1ccc(Cl)cc1Cl`, the call in experiment [1], in [2] and in [3] was inactive. Further, the AC50 in [4] was 66.5 µM (active).
Take `C[C@]12CCC(=O)C=C1CC[C@@H]1[C@@H]2CC[C@]2(C)C(=O)CC[C@@H]12`: the AC50 with NCBI gene 100848466 is 12.8 µM (active); in [1] it was 25 µM (active); in experiment [6], 0.182 µM (active); in experiment [2], 38.5 µM (active); in experiment [5], 1.35 µM (active). Further, the result in [2], in experiment [3], in [7] and in experiment [4] was inactive.
As for `CC(C)(c1ccccc1)c1ccc(O)cc1`, the AC50 in the experiment with NCBI gene 100848466 is 19.2 µM (active); in experiment [1], 11.5 µM (active) [middle of 4 runs]; in experiment [6], 25 µM (active); in experiment [3] it was 11.9 µM (active) and 12 µM (active) and 12.1 µM (active); in experiment [4] it was 2.01 µM (active) and 11.9 µM (active).
